Assay outcomes deposited in PubChem BioAssay by ICCB-Longwood Screening Facility, Harvard Medical School.
Sa helicase inh: S. aureus DNA helicase inhibition. purified S. aureus helicase, fluorescence unwinding assay. inhibition, % (test concentration not listed). hit rate 0.05% among 120,000. AID 485395; in the data active = inhibition above about 25%, passing the limit was not always enough;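 also: 0% = mean of negative control wells and 100% = mean of positive control wells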
Sa growth 42C: S. aureus growth inhibition. S. aureus RN4220 growth, OD600, 20 h, 42 °C; active compounds read low. relative growth, % (concentration not given with the values). hit rate 0.53% among 170,000. AID 720641;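 active = relative growth at most 50% at the other temperature and 20+ points below 30 °C, or under 10% at both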
* hit, by the source's call; . = no result shown. This is one part of a sample in which hits are shown more often than they occur.

SMILES	Sa helicase inh	Sa growth 42C
COC(=O)CCS(=O)(=O)c1nc(-c2cccs2)cc(C(F)(F)F)n1	7.0	1.4*
OCc1ccc(OCc2ccc(F)cc2)cc1	.	113.4
CCOC(=O)CSc1nnc(-c2ccc(N(C)C)cc2)o1	5.0	92.3
CCCSc1nsc(NC(=O)CN2C(=O)COc3ccccc32)n1	-25.0	96.5
Cc1nnc(SCC2=C(C(=O)O)N3C(=O)[C@@H](NC(=O)Cn4cnnn4)[C@H]3SC2)s1	.	-0.6*
Cn1nc(C(=O)N2CCCc3ccccc32)c2ccccc2c1=O	-1.0	93.8
CN(CC(=O)Nc1ncc(Cl)cc1Cl)Cc1ccc(Cl)cc1	-4.0	92.8
Cc1n[nH]c(C)c1-c1ccccc1O	-16.0	99.1
Cc1ccc(C(=O)c2ccc(N3CCOCC3)c(F)c2)cc1	9.0	101.4
COc1ccc(NC(=O)CN2CCN(S(=O)(=O)/C=C/c3ccccc3)CC2)cc1	16.0	83.7
CCC(C(=O)OC(C)C)n1cnc2sc3c(c2c1=O)CCC(C)C3 (configuration not stated)	5.0	34.0*
Cn1cc(S(=O)(=O)c2ccccc2)c(=O)c2cc(F)c(N3CCN(c4ccc(F)cc4)CC3)cc21	.	101.2
FC(F)(F)c1nc(SCc2ccc(Cl)cc2Cl)n[nH]1	.	-0.8*
CC1(C)S[C@@H]2[C@H](NC(=O)[C@@H](N)c3ccc(O)cc3)C(=O)N2[C@H]1C(=O)O	.	-0.4*
CCOC(=O)CCC1(CCC(=O)OCC)c2ccccc2-c2nc3ccccc3cc21	14.0	87.2
CC(Oc1ccc(F)cc1)C(=O)Nc1nc(-c2ccc(F)cc2)ns1 (configuration not stated)	.	2.3*
COc1ccc(Cl)cc1C(=O)NCc1ccc(C(=O)O)cc1	9.0	117.7
CCn1cc(C(=O)O)c(=O)c2cc(F)c(N3CCNC(C)C3)c(F)c21 (configuration not stated)	.	-0.6*
CCOc1ccc(S(=O)(=O)N2CCCCC2C)c2ccccc12 (configuration not stated)	-4.0	103.6
COC(=O)CNc1cn[nH]c(=O)n1	-9.0	126.4
O=C(Nc1nnc(-c2cccs2)o1)c1ccccc1	-19.0	.
O=C(c1ccccc1)c1ccc2[nH]c(=O)c(=O)[nH]c2c1	3.0	85.4
COCCN1COc2c(cc(Cl)c3cccnc23)C1	12.0	0.9*
COc1ccc(N)c2nc(C)c(C)nc12	16.0	109.5
O=C(N=Nc1c2ccccc2c2nc3no[nH]c3nc12)c1ccccc1O	-28.0	0.6*
SMILES	Sa helicase inh	Sa growth 42C
Cc1cc(C(=O)CSc2c(F)c(F)c(C(=O)O)c(F)c2F)ccc1Cl	.	89.7
COc1cccc(-c2nnc(NC(=O)c3ccc(S(=O)(=O)N(C)C)cc3)o2)c1	1.0	71.0
CCCN(CCC)S(=O)(=O)c1ccc(C(=O)Nc2nnc(-c3cccc(OC)c3)o2)cc1	-21.0	0.1*
COc1ccc(-c2cn3c(n2)CCC3)cc1	-14.0	97.3
CCCc1cc(O)c2c(C)cc(=O)oc2c1	5.0	5.2*
O=C(O)Nc1cc(Cl)cc(Cl)c1	4.0	-0.4*
COc1cccc(-c2nnc(NC(=O)c3ccc(S(=O)(=O)N(Cc4ccccc4)C(C)C)cc3)o2)c1	-3.0	0.4*
CN(C1CCCCC1)S(=O)(=O)c1ccc(C(=O)Nc2ccccc2)cc1	13.0	.
COC(=O)c1cc(NC(=O)c2ccccc2)ccc1N1CCOCC1	.	99.4
Oc1ccccc1CNc1ccccc1Br	13.0	103.1
CN(CC1CCCO1)S(=O)(=O)c1ccc(C(=O)Nc2nnc(-c3ccccc3)o2)cc1 (configuration not stated)	8.0	-0.1*
Cc1ccc(-n2nnnc2S(C)(=O)=O)c(C)c1	12.0	76.2
CCN1CCCC1CNC(=O)CSc1c2c(nc3ccccc13)CCCC2 (configuration not stated)	6.0	98.9
CCc1ccc(OCC(=O)c2c(O)c3ccccc3oc2=O)cc1	32.0	4.4*
CC(C)n1c2ccccc2c2nnc(SCc3ccc4nonc4c3)nc21	14.0	115.1
N#CC(c1ccccc1)c1cn2cc(Br)ccc2n1 (configuration not stated)	-1.0	89.5
O=c1[nH]nc(SCc2ccc(Cl)cc2Cl)c(=O)[nH]1	-10.0	89.8
CCNc1nc(SCc2ccc(Cl)cc2)nc2sc3c(c12)CCN(C)C3	.	10.0*
Cc1ccc(C)c(-c2nnc(NC(=O)c3ccc(S(=O)(=O)N4CCc5ccccc54)cc3)o2)c1	21.0	1.9*
O=C1N=c2ccccc2=C1c1c(O)[nH]c2ccc(Cl)cc12	-7.0	48.9*
Cc1[nH]c2ccccc2c1C(c1cccs1)N1CCN(c2ccccc2)CC1 (configuration not stated)	19.0	0.0*
CCCc1cc(=O)[nH]c(SCC(=O)N(CC(C)C)C2CCS(=O)(=O)C2)n1 (configuration not stated)	-5.0	80.0
CSc1ccc(/C=C2\SC(=O)N(C)C2=O)cc1	3.0	99.8
C/C(=N\NC(N)=O)C1CCCCC1	8.0	97.5
CCOC(=O)COC1=C(c2ccccc2)C(=O)c2ccccc2C1=O	14.0	5.9*
SMILES	Sa helicase inh	Sa growth 42C
C/C(=N\NC(N)N)C1CCCCCCCCCCC1	0.0	-0.4*
CC(=O)Nc1ccc(S(=O)(=O)N2CCC(C)CC2)cc1	4.0	123.3
O=C1CNC(=S)N1CCC1=CCCCC1	3.0	88.6
CCN(CC)C(=O)CN1C=NS(=O)(=O)c2ccccc21	2.0	94.0
C=CCN(CC=C)S(=O)(=O)c1ccc(C(=O)Nc2nnc(-c3ccc(OC)cc3OC)o2)cc1	8.0	94.4
Cc1ccc(NC(=O)c2cccc(S(C)(=O)=O)c2)cc1	-13.0	99.4
CN(C)c1cccc(NC(=O)c2ccncc2)c1	-35.0	117.6
CC(=O)On1cc(F)c(=O)[nH]c1=O	2.0	0.7*
CCOC(=O)c1[nH]c(C)c(C(=O)N2CCCCC2)c1C	-6.0	93.8
CN(Cc1ccccc1)C(=O)CN1C(=O)c2cccc3cccc1c23	-14.0	99.2
COc1ccc(NC(=O)CCS(=O)(=O)c2nc(-c3cccs3)cc(C(F)(F)F)n2)cc1	.	88.0
CCCCS(=O)c1sc2nc(C)cc(C)c2c1N (configuration not stated)	4.0	81.2
O=C1N=C(N2CCN(C(=O)c3cc4ccccc4oc3=O)CC2)S/C1=C\c1cccs1	7.0	97.3
CC(C)(C)c1cc(C(=O)OCCN2CCCCC2)cc(C(C)(C)C)c1	-4.0	21.9*
Cc1n[nH]c(C)c1CCCCCOc1ccccc1	13.0	0.0*
Cc1ccc(CSc2nnc(/N=C/NO)s2)cc1	.	120.3
CCOC(=O)c1sc(SC#N)c(-c2ccccc2)c1N	25.0	1.1*
N#CC1CCCc2c1[nH]c1ccc(Br)cc21 (configuration not stated)	-18.0	32.9
CCOc1ccc(NC(=O)OC(C)(C)C)cc1	4.0	102.9
O=S(=O)(Nc1ccc2oc3c(c2c1)CCCC3)c1ccc(F)cc1	0.0	38.8*
CCN1/C(=C2/SC(=S)N(C)C2=O)C=Cc2ccccc21	-35.0	93.8
CN=Cc1cc(-c2ccccc2)n(C)c1S	9.0	75.0
COC(=O)c1c(COc2ccccc2)n[nH]c1C	.	112.6
